Outcome and Potency data for 18 compounds are collected here from PubChem BioAssay (NCATS).

The structures appear in SMILES notation. Records with an inconclusive call do not appear. Active and inactive are the calls of the source. Unless noted, the call rests on the fitted dose curve; in most records, active means well fitted curve in the direction sought with a large enough effect; inconclusive means small, poorly fitted or top-dose-only effect, or another doubt; inactive means no such curve, though single readings can be large; an effect the other way counts as inactive or inconclusive.

Assay [1] is described as follows: Cellular Toxicity (caspase-3) HepG2 (AID 654).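 Further: cells exposed to compound for 16 hours before reading.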 In short, it runs like this:
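Caspase 3/7 activation in HepG2 is measured as rising luminescence after a 16 hr treatment at 37 °C. Values are scaled between DMSO basal and 100 uM tamoxifen, and AC50 is fitted with the Hill equation.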

Assay [2] is described as follows: Cellular Toxicity (caspase-3) Jurkat (AID 655).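 Further: cells exposed to compound for 16 h at 37 °C before reading.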 The gist of the method:
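5000 Jurkat cells/well; compound 16 hr, 37 °C; Caspase-Glo 3/7 added, 20 min RT; luminescence read. Norm: DMSO = 0%, tamoxifen 100 uM = 100%. AC50, Hill model.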

Assay [3] can be described thus: Cellular Toxicity (caspase-3) HUV-EC-C (AID 656). The gist of the method: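 qHTS; HUV-EC-C, 1000 cells/well; 5 hr settle, 16 hr cmpd, 37°C; Caspase-Glo 3/7, 20 min RT; luminescence. Norm: DMSO = 0%, tamoxifen 100 uM = 100%. Hill-fit AC50.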
Assay [4] in a line: Cellular Toxicity (caspase-3) SHSY5Y (AID 657).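 Further: cells exposed to compound for 16 hours at 37 °C.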 In short, it runs like this: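 qHTS, SH-SY5Y, 1500 cells/well, 5 h pre-incubation 37 °C; compound 16 h 37 °C; Caspase-Glo 3/7 1 h RT; luminescence. Norm.: DMSO = 0, 10 uM staurosporine = 100%. Hill fit → AC50.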
A short description of assay [5]: Cellular Toxicity (caspase-3) BJ (AID 658). The gist of the method: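 Plated BJ cells (1000/well) rested 5 hr, received compound for 16 hr at 37 °C, then Caspase-Glo 3/7 reagent for 1 hr at room temperature before luminescence reading.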
Assay [6] in a line: Cellular Toxicity (caspase-3) MRC-5 (AID 659). In short, it runs like this: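 Apoptosis readout in MRC-5 cells: luciferase light generated after caspase 3/7 cleaves a peptide-aminoluciferin substrate, measured post 16 hr compound incubation at 37 °C.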
The nature of assay [7]: Cellular Toxicity (caspase-3) Mesangial (AID 660).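 Further: combined caspase 3 and 7 activity read by Caspase-Glo luminescence; cells exposed to compound for 16 h before the caspase read.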 In short, it runs like this: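 Seed cells derived from normal human renal glomeruli, incubate 5 h, add compounds across concentrations and incubate 16 h at 37 °C. Caspase 3/7 activation is then quantified by luciferase light, with AC50 derived by Hill modeling.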
Assay [8] can be described thus: Cellular Toxicity (caspase-3) SK-N-SH (AID 661). The gist of the method:
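Cells were seeded and incubated 5 hr at 37 °C, dosed with compound over a concentration range for 16 hr, then given Caspase-Glo 3/7 reagent for 1 hr at room temperature before luminescence reading.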

Assay [9] can be described thus: Cellular Toxicity (caspase-3) H-4-II-E (AID 663).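 Further: cells exposed to compound for 16 hr before readout.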 In short, it runs like this: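 Caspase 3/7 activation measured in H-4-II-E cells in complete culture medium after 16 hr treatment at 37 °C, using luciferase-coupled substrate readout; AC50 values come from Hill-equation fits of normalized concentration-response data.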
Assay [10] is described as follows: Cellular Toxicity (caspase-3) Hek293 (AID 664).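 Further: cells exposed to compound for 16 h at 37 °C before readout.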 The gist of the method: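 qHTS, HEK293 (human embryonic kidney), 16 h cpd exposure in complete medium. Caspase-3/7 activation = luminescence increase; normalized to DMSO/100 uM tamoxifen; Hill-fit AC50.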
A short description of assay [11]: Cellular Toxicity (caspase-3) N2a (AID 665).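 Further: compound exposure lasted 16 h at 37 °C before readout.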 The gist of the method: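 Caspase-3/7 activation, measured as increased luminescence from aminoluciferin release, is quantified in mouse N2a cells exposed to compounds for 16 h. Values are normalized to DMSO and 10 uM staurosporine, with AC50 derived by Hill modelling.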
Assay [12] is described as follows: Cellular Toxicity (caspase-3) NIH 3T3 (AID 666).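 Further: caspase signal read after 16 h compound exposure.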 The gist of the method: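 Cells were plated at 1000 per well and incubated 5 hr at 37°C, then compound was added for 16 hr. Caspase-Glo 3/7 reagent followed for 20 min at room temperature before luminescence was read.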
Assay [13] is described as follows: Cellular Toxicity (caspase-3) Renal Proximal Tubule (AID 667).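 Further: cells exposed to compound for 16 hours at 37 °C before detection.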 In short, it runs like this: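 AC50 derived by standard Hill fit of concentration-response data, normalized between DMSO basal and 10 uM staurosporine as 100% stimulation. Cells: primary rat kidney proximal tubule, 16 h treatment at 37 °C.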
Assay [14] concerns the target Cytochrome P450 3A4 (Homo sapiens) (UniProt P08684). Briefly: qHTS Assay for Inhibitors and Substrates of Cytochrome P450 3A4 (AID 884). Further: series mostly up to about 57 µM; nearly all actives have a fitted effect of over 50% in size. The gist of the method: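 Luminescent readout of luciferin produced by CYP3A4 (20 nM) dealkylation of Luciferin-PPXE, 25 uM (its KM). NADPH-driven reaction ran 60 min at RT after 10 min compound preincubation; data scaled to 57 uM ketoconazole as 100% inhibition.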

Assay [15] has the same target. Briefly: qHTS Assay for Activators of Cytochrome P450 3A4 (AID 885). Further: nearly all actives have a fitted effect of over 65% in size. In short, it runs like this:
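CYP3A4 activity: Luciferin-PPXE O-dealkylation, 25uM substrate, 200mM KPO4, RT throughout. Read-out is luciferase luminescence; higher values reflect activation.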
On the technique in general: qHTS replaces the single test concentration by a dilution series.

Assay [16] addresses Cytochrome P450 2C9 (Homo sapiens) (UniProt P11712). Briefly: qHTS Assay for Inhibitors and Substrates of Cytochrome P450 2C9 (AID 883). Further: potency means the concentration at half of the fitted maximal effect; nearly all actives have a fitted effect of over 60% in size. In short, it runs like this: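 A luminogenic readout tracked human CYP2C9 (10nM) converting deoxyluciferin (100uM, at KM) in 25mM KPO4 during 60 min at 37C with regenerated NADPH. Values normalized to 57uM sulphaphenazole as complete inhibition.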

Assay [17] addresses Guanine nucleotide-binding protein G(i) subunit alpha-1 (Homo sapiens) (UniProt P63096). Briefly: qHTS Assay for Inhibitors of RGS12 GoLoco Motif Activity (Green Fluorophore) (AID 879).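 Further: negative values mean loss of peptide binding seen as reduced polarization.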 In short, it runs like this:
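A drop in FITC polarization marked displacement of the FITC-tagged RGS12 GoLoco peptide (10 nM) from Gαi1 (50 nM). Compounds were incubated 10 min at room temperature in Tris pH 7.5 buffer containing 150 mM NaCl, 0.1 mM GDP and 0.05% NP40; unlabeled peptide titration served as control.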

Assay [18] is described as follows: qHTS Assay for Identification of Small Molecule Antagonists for NFkB Signaling Pathway (AID 895; active means well fitted inhibition curve with a large enough effect in the signal ratio, with a control signal flat, not every such curve was filed as active; the % refers to the signal ratio). In short, it runs like this: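 NFkB-bla ME-180 cervical carcinoma cells with beta-lactamase reporter under NFkB response element; compounds added, then TNF alpha at 10 pM final (EC50), 5 h at 37 C. LiveBLAzer substrate 2 h, room temperature; emission 460/530 nm at 405 nm excitation.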

Chain of Cytochrome P450 3A4 (Homo sapiens) (P08684 whole entry, looked up): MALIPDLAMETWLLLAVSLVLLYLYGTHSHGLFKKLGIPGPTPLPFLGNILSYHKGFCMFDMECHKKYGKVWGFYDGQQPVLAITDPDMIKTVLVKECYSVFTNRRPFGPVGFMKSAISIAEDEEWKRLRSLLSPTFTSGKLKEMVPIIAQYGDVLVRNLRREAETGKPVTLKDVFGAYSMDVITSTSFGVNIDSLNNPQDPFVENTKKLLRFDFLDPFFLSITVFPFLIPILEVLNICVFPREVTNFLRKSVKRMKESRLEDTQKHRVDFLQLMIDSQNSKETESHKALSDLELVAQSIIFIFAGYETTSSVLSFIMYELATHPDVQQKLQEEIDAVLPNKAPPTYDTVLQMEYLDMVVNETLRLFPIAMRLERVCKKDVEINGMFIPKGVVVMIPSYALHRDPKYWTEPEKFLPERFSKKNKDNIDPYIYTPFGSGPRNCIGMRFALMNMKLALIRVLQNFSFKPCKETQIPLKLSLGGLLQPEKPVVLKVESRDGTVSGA
Chain of Guanine nucleotide-binding protein G(i) subunit alpha-1 (Homo sapiens) (P63096 whole entry, looked up): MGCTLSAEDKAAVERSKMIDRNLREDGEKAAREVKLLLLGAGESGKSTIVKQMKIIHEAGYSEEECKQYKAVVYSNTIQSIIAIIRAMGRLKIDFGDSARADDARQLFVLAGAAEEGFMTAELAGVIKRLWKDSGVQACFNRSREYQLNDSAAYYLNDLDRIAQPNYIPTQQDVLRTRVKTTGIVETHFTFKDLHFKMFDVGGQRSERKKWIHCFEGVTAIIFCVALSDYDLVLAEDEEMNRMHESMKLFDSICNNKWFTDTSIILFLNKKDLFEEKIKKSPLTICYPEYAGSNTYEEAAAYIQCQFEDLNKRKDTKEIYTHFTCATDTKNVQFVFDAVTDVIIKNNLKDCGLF
Chain of Cytochrome P450 2C9 (Homo sapiens) (P11712 whole entry, looked up): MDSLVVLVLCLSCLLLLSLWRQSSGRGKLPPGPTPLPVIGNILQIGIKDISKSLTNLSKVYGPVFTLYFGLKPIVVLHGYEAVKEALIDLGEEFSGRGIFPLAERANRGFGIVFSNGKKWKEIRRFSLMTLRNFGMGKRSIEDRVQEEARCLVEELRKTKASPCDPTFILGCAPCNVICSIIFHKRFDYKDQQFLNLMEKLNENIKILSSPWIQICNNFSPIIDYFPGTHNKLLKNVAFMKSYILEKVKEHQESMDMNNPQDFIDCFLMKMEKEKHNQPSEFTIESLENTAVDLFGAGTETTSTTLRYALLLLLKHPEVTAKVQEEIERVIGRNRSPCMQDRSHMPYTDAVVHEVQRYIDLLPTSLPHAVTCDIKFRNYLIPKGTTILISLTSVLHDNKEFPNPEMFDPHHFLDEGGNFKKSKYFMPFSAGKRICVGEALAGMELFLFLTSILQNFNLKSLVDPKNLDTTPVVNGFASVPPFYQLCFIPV

For `CN(C)[C@@H]1C(=O)C(C(N)=O)=C(O)[C@@]2(O)C(=O)C3=C(O)c4c(O)cccc4[C@@](C)(O)[C@H]3[C@H](O)[C@@H]12`, the compound was called inactive in [1], in assay [2], in assay [3], in assay [4], in assay [5] and in [6]. The outcome in assay [7], in [8], in assay [9], in assay [10], in assay [11] and in assay [12] was inactive. Moreover, in assay [13], the call was inactive. In assay [14], the Potency result is “inactive”.
Turning to `Nc1ccc(Cl)cc1N`, the compound was called inactive in [3], in assay [4], in [5], in assay [6], in [7] and in assay [8]. Besides, the outcome in assay [9], in [10], in assay [11], in [12], in assay [13] and in assay [15] was inactive.
For the compound `O=[N+]([O-])c1c(Cl)c(Cl)cc(Cl)c1Cl`, the result in assay [1], in assay [2], in assay [3], in assay [4], in [5] and in [6] was inactive. In addition, the compound was classed as inactive in assay [7], in assay [8], in assay [9], in assay [10], in assay [11] and in [12]. Also, the outcome in assay [13] was inactive. Moreover, the Potency entry in assay [14] is “inactive”.
Turning to `CCCCCCCCc1ccc(O)cc1`, the result in [1], in [2], in assay [3], in assay [4], in assay [5] and in [6] was inactive. In addition, the result in assay [7], in assay [8], in [9], in [10], in assay [11] and in assay [12] was inactive. In addition, the compound was classed as inactive in assay [13]. For the same compound, the Potency result in assay [14] was “inactive”.
On to `CC(=O)[O][Hg][c]1ccccc1`, for which the outcome in assay [1], in [3], in [4], in assay [5], in assay [6] and in assay [7] was inactive. Besides, the compound was classed as inactive in assay [8], in assay [9], in [10], in assay [11], in assay [12] and in assay [13].
For the compound `CC(C)c1ccc2c(c1)c(SC(C)(C)C)c(CC(C)(C)C(=O)O)n2Cc1ccc(Cl)cc1`, the Potency in assay [16] was 6.31 µM (active). The outcome in [15] was inactive.
`Nc1ccc([N+](=O)[O-])cc1`: the compound was classed as inactive in assay [1], in assay [2], in assay [3], in assay [4], in assay [5] and in [6]. Further, the call in [7], in [8], in assay [9], in assay [10], in assay [11] and in [12] was inactive. For the same compound, in assay [13], the compound was called inactive. In assay [14], the Potency result is “inactive”.
`CC(C)(O)C(=O)Nc1ccc([N+](=O)[O-])c(C(F)(F)F)c1`: the outcome in [1], in [2], in assay [3], in assay [4], in assay [5] and in assay [6] was inactive. Besides, the outcome in assay [7], in [8], in assay [9], in assay [10], in assay [11] and in [12] was inactive. The compound was classed as inactive in [13] and in assay [15].
As to `O=C(N[C@H]1CN2CCC1CC2)c1ccc(Cl)cc1`, the Potency entry in assay [14] was “inactive”.
For `NC(N)=NOCCC(N)C(=O)O` (centres undefined), the compound was called inactive in [17].
For the compound `O=S(=O)(c1ccc(Cl)cc1)c1ccc(Cl)cc1`, the call in assay [1], in [2], in assay [3], in [4], in [5] and in assay [6] was inactive. Also, the outcome in assay [7], in assay [8], in assay [9], in assay [10], in assay [11] and in assay [12] was inactive. Besides, the result in assay [13] and in assay [15] was inactive.
For `CCCCCC[C@H]1C(=O)O[C@H](C)[C@H](NC(=O)c2cccc(NC=O)c2O)C(=O)O[C@@H](C)[C@@H]1OC(=O)CC(C)C`, the call in assay [15] was inactive.
Consider `CCOCCOC(C)=O`, for which the call in assay [1], in [2], in [3], in assay [4], in assay [5] and in assay [6] was inactive. In addition, the compound was called inactive in assay [7], in [8], in [9], in assay [10], in assay [11] and in assay [12]. Besides, in assay [13], the compound was called inactive. Further, the Potency result in assay [14] was “inactive”.
In the case of `O=C(O)COc1ccccc1`, the call in assay [1], in assay [2], in assay [3], in [4], in assay [5] and in assay [6] was inactive. Moreover, the compound was called inactive in assay [7], in [8], in assay [9], in assay [10], in [11] and in [12]. The compound was classed as inactive in assay [13]. Moreover, the Potency entry in [14] was “inactive”.
For the compound `NC(=NCCC[C@H](N)C(=O)O)N[N+](=O)[O-]`, the compound was classed as inactive in [17]. The Potency result in assay [18] was “inactive”.
Regarding `COC(C)(C)CCCC(C)C/C=C/C(C)=C/C(=O)OC(C)C` (centres undefined), the compound was called inactive in assay [1], in assay [2], in assay [3], in assay [4], in [5] and in assay [6]. In addition, the compound was called inactive in assay [7], in assay [8], in [9], in assay [10], in assay [11] and in assay [12]. Further, the call in assay [13] and in [15] was inactive.
For the compound `O=C(O)C(Cl)Cl`, the call in assay [1], in assay [2], in assay [3], in [4], in assay [5] and in assay [6] was inactive. The outcome in assay [7], in [8], in assay [9], in assay [10], in assay [11] and in assay [12] was inactive. Moreover, the compound was called inactive in assay [13]. In addition, the Potency entry in [14] is “inactive”.
In the case of `Cc1nc(-c2ccc(-c3ccc(C(=O)N4CCc5cc6c(cc54)C4(CCN(C)CC4)CO6)cc3)c(C)c2)no1`, the result in assay [17] and in assay [15] was inactive. In addition, the Potency in assay [16] was 7.94 µM (active).
